# Measured values: PubChem BioAssay
# Several values for one entry are separate records, joined by “and”; a condition that tells them apart may be missing. Identical values can stand only once. For some assays here: Potency and affinity values are given separately. Activity calls are given as the source filed them. Unless noted, no rule for the calls is given here.
# Key:
# [1] = differential killing of epithelial or mesenchymal cells, primary screen, imaging, PC-3E GFP, TEM4-18 mCherry, co-culture (AID 1345086;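 active = compounds killing one labelled cell type while sparing the other, by normalised counts and ratio limits, not self-fluorescent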;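 as to all read-outs here: cells exposed to compound for 72 h before imaging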;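 as to red/green cell ratio (normalised): normalised mesenchymal count divided by normalised epithelial count so high means epithelial killing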); conditions: imaging cell counts, at 1 µM; for red/green cell ratio (normalised): actives lie on both sides
# [2] = test system: Aerobactin synthetase IucA (Klebsiella pneumoniae hvKP1); assay: Biochemical IucA enzyme inhibition primary screen of the Spectrum library (AID 1346200); conditions: malachite green pyrophosphate, A620, at 8 µM, stronger effect = lower value;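 also: 100% = wells without compound and 0% = wells lacking enzyme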
# [3] = polyglutamine-triggered caspase-3 activation inhibitors, cell-based (AID 1583); conditions: polyglutamine-induced caspase-3 activation, cell assay; stronger effect = higher value;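 tested at 10 µM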
# [4] = suppressors of polyQ aggregation in yeast, 75Q-TubU reporter (AID 1593); conditions: Yeast 75Q polyglutamine aggregation reporter
# [5] = rescue of polyQ-huntingtin neuronal dysfunction in worms, whole organism, C. elegans mechanosensory neurons, N-terminal huntingtin (AID 1599); conditions: touch response, stronger effect = higher value
# [6] = inhibitors of mitochondrial cytochrome c release, biochemical, purified mitochondria (AID 1603); conditions: stronger effect = lower value;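 also: mouse liver mitochondria challenged with calcium chloride; signal normalized to the plate average as 100%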
# [7] = inhibitors of polyQ protein aggregation (AID 1604); conditions: polyglutamine-induced protein aggregation inhibition assay; stronger effect = higher value; tested at 2.5 µM
# [8] = enhancers of glutamate uptake in motor neurons, MN-1 cell line (AID 1612); conditions: MN-1 motor neuron cells, stronger effect = higher value;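 also: tested at 1 µM final; 0% = mean of DMSO vehicle wells on each plate; positive means more glutamate uptake than control and negative means less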
# [9] = reducers of polyQ inclusions in PC12 cells, cell-based, NGF-treated PC12, GFPQ80 (AID 1614); conditions: PC12 NGF-treated GFP-polyQ80 inclusion reduction;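 also: lower means fewer inclusions and 0 means no inclusions at all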
# [10] = suppressors of polyglutamine aggregation in yeast, 75Q-TubH (AID 1616); conditions: S. cerevisiae 75Q-TubH polyglutamine aggregation suppression; stronger effect = higher value
# [11] = liver-stage malaria parasite growth inhibition, primary screen, cell-based, HepG2, luciferase luminescence, HepG2 viability (AID 624349; in the data active = parasite load remaining mostly below about 12%, no sharp cut-off; inactive = mostly above about 10%;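 also: 100% = mean of DMSO negative control wells on the same plate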); conditions: P. berghei liver stage in HepG2, luciferase luminescence, concentration not given here; parasite load remaining: stronger effect = lower value; viability: measured here: HepG2 viability without parasites
# [12] = sensitizers of A549 cells to miR-34 induction, primary screen, imaging, A549 dox-inducible miR-34, nuclei and caspase counts (AID 1347080;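 active = compounds whose cell count with miR-34 switched on is under 0.7 times the count with it off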); conditions: A549 miR-34 inducible, Hoechst nuclei count, 48 h
# [13] = viability rescue of complex I mutant cybrids, primary screen, cell-based, galactose medium, ATP luminescence (AID 1645843;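 active = z-score of at least 1.8 in each of two replicates, scored against plate mean and spread of sample wells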;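 also: positive z means more ATP and so rescue of galactose-driven cybrid death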); conditions: complex I mutant cybrid cells, 72 h, stronger effect = higher value
# [14] = target: Mitogen-activated protein kinase 7 (Homo sapiens) (UniProt Q13164); assay: ERK5 transactivation activators in reporter cells, primary screen, cell-based, HTS (AID 1508626;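 active = luciferase signal above three times the same-plate solvent-only control wells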;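 also: luciferase driven by Gal4-ERK5 fusion binding five Gal4 sites before minimal TATA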); conditions: HeLa Gal4-ERK5 transactivation, 18 h, at 5 µM, stronger effect = higher value
# Chain of Mitogen-activated protein kinase 7 (Homo sapiens) (Q13164 whole entry, looked up, the tested form may be a part): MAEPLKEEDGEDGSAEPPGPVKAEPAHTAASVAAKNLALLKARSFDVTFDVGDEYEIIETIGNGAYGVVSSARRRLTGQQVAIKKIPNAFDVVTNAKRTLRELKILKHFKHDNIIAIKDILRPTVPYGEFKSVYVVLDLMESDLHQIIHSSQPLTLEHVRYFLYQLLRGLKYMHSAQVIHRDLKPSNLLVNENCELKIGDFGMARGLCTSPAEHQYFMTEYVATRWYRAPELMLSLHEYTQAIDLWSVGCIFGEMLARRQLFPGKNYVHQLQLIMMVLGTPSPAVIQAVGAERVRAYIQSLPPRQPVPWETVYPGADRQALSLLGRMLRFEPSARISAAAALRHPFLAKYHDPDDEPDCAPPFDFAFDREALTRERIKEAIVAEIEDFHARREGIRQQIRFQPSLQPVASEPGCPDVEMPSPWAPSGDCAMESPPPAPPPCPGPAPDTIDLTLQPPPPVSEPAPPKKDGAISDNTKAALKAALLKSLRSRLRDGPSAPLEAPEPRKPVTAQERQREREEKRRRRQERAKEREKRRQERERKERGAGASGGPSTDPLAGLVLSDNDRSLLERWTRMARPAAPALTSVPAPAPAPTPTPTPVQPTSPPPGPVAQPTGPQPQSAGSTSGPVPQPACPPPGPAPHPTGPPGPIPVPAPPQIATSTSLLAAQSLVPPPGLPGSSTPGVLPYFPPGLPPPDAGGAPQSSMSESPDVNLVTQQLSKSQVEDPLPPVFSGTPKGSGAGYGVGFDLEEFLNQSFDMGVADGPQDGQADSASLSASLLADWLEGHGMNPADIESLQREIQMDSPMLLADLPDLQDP
# [15] = measured here: epithelial PC-3E GFP cell survival
# [16] = measured here: mesenchymal TEM4-18 mCherry cell survival
# [17] = measured here: relative caspase fold change +Dox/-Dox
# [18] = measured here: total cells with miR-34 induction, stronger effect = lower value
# [19] = measured here: total cells without miR-34 induction
smiles,measurement,setting,value
CC1(C)C(=O)C=C[C@@]2(C)C1C[C@@H](O)[C@]1(C)C2CC[C@@]2(C)[C@H](c3ccoc3)OC(=O)[C@H]3O[C@]321 (stereo partly drawn),red/green cell ratio (normalised),[1],1.08 (inactive)
same,normalised cell number,[1]; [15],0.88
same,normalised cell number,[1]; [16],0.95
same,activity remaining,[2],88.4% (inactive)
NC1C[C@H]1c1ccccc1 (stereo partly drawn),inhibition,[3],-1.78%
same,score,[4],0.95
same,rescue above control,[5],2.94
same,cytochrome c release ratio,[6],0.57
same,inhibition of aggregation,[7],-4.08%
same,glutamate uptake change,[8],0.89%
same,inclusion score,[9],2
same,aggregation suppression score,[10],1.29
same,parasite load remaining,[11],139% (inactive) and 41.7% (inactive)
same,viability,[11],72.4% and 86.6%
same,red/green cell ratio (normalised),[1],1.23 (inactive)
same,normalised cell number,[1]; [15],0.99
same,normalised cell number,[1]; [16],1.22
same,activity remaining,[2],123% (inactive)
same,fold change,[12]; stronger effect = lower value,0.916 (inactive)
same,fold change,[12]; [17],1.81
same,cell count,[12]; [18],11800
same,cell count,[12]; [19],12900
C=C1CC2C(CC[C@]3(C)C(=O)CCC23)[C@@]2(C)C=CC(=O)C=C12 (stereo partly drawn),parasite load remaining,[11],9.27% (inactive)
same,viability,[11],99%
same,red/green cell ratio (normalised),[1],1.16 (inactive)
same,normalised cell number,[1]; [15],1.01
same,normalised cell number,[1]; [16],1.17
same,activity remaining,[2],121% (inactive)
same,fold change,[12]; stronger effect = lower value,0.911 (inactive) and 0.833 (inactive)
same,fold change,[12]; [17],1 and 2.69
same,cell count,[12]; [18],8770 and 9350
same,cell count,[12]; [19],9630 and 11200
same,z-score,[13],-1.42 (inactive)
CC(=O)O[C@H]1C(=O)[C@@]2(C)C([C@H](OC(=O)c3ccccc3)[C@]3(O)C[C@H](O)C(C)=C1C3(C)C)[C@]1(OC(C)=O)CO[C@@H]1C[C@@H]2O (stereo partly drawn),red/green cell ratio (normalised),[1],0.91 (inactive)
same,normalised cell number,[1]; [15],0.99
same,normalised cell number,[1]; [16],0.9
same,activity remaining,[2],96.8% (inactive)
CC(CO)NC(=O)C1C=C2c3cccc4[nH]cc(c34)C[C@H]2N(C)C1 (stereo partly drawn),parasite load remaining,[11],81.6% (inactive) and 59.7% (inactive)
same,viability,[11],72.8% and 111%
same,red/green cell ratio (normalised),[1],1.15 (inactive)
same,normalised cell number,[1]; [15],0.77
same,normalised cell number,[1]; [16],0.88
same,activity remaining,[2],98.2% (inactive)
same,fold change,[12]; stronger effect = lower value,0.895 (inactive)
same,fold change,[12]; [17],3.49
same,cell count,[12]; [18],11100
same,cell count,[12]; [19],12400
CC1CC[C@]2(NC1)O[C@H]1CC3C4CC[C@H]5C[C@@H](O)CC[C@]5(C)C4CC[C@]3(C)[C@H]1[C@@H]2C (stereo partly drawn),red/green cell ratio (normalised),"[1]; counts scaled to control wells, 1 = unselective",0.81 (inactive)
same,normalised cell number,[1]; [15],1.1
same,normalised cell number,[1]; [16],0.89
same,activity remaining,[2],96.8% (inactive)
C[C@]12CCC3C(CC[C@H]4C[C@@H](O)CC[C@]34C)C1CCC2=O (stereo partly drawn),red/green cell ratio (normalised),[1],0.99 (inactive)
same,normalised cell number,[1]; [15],1.2
same,normalised cell number,[1]; [16],1.19
same,activity remaining,[2],102% (inactive)
COc1cccc([C@]2(O)CCCC[C@H]2CN(C)C)c1,red/green cell ratio (normalised),[1],1.34 (inactive)
same,normalised cell number,[1]; [15],1.13
same,normalised cell number,[1]; [16],1.5
same,activity remaining,[2],98.7% (inactive)
same,fold change,[12]; stronger effect = lower value,0.9 (inactive)
same,fold change,[12]; [17],6.33
same,cell count,[12]; [18],11600
same,cell count,[12]; [19],12900
CC[C@@]1(O)C[C@H](O[C@H]2C[C@H](N(C)C)[C@H](O)[C@H](C)O2)c2c(cc3c(c2O)C(=O)c2c(O)ccc(O)c2C3=O)[C@H]1C(=O)OC,red/green cell ratio (normalised),[1],0.85 (inactive)
same,normalised cell number,[1]; [15],1.07
same,normalised cell number,[1]; [16],0.9
same,activity remaining,[2],96.8% (inactive)
same,luciferase signal,[14],32 AU (inactive)
